# “And” between values parts separate entries of the source, which are not always exact repeats. Equal entries are not always repeated. Inconclusive results are not listed. Entries that show only a call come without a potency. The source made the active and inactive calls. Unless noted, the call rests on the fitted dose curve; in most records, active means well fitted curve in the direction sought with a large enough effect; inconclusive means small, poorly fitted or top-dose-only effect, or another doubt; inactive means no such curve, though single readings can be large; an effect the other way counts as inactive or inconclusive.
# Tests used:
# [1] = NFAT Signaling Pathway (AID 444; active means well fitted curve in either direction with a large enough effect, not every such curve was filed as active;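 further: carbachol stimulus at about its EC50 of 1 µM final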); conditions: Jurkat NFAT-bla M1, carbachol, beta-lactamase ratio, 5 h; at 38 µM (top of the series)
# Outline: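 Jurkat cells with NFAT-driven β-lactamase reporter and co-expressed M1 receptor, stimulated with carbachol (final 1 uM, ~EC50), compound titration, 5 h at 37 °C. CCF4 loaded 1 h at RT; 460/530 nm ratio gave %activity and AC50.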
# [2] = biological target: Glucocorticoid receptor (Homo sapiens) (UniProt P04150); test: GR-GFP Redistribution (AID 450;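 active means compounds whose dose series gives a full or clear partial fitted curve of increased nuclear translocation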; further: potency means the concentration at half of the fitted maximal effect); conditions: U2OS GR-GFP nuclear translocation, laser cytometry, 2 h
# [3] = biological target: Glucocorticoid receptor (Homo sapiens) (UniProt P04150); test: GR-EFC Redistribution (AID 451; calls by dose curve; further: potency means the concentration at half of the fitted maximal effect); conditions: CHO-K1 GR-EFC translocation, beta-gal luminescence, 2 h
# Outline: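 CHO-K1 cells expressing nuclear EA and GR-ED fragments of b-gal; compounds titrated up to 46 uM final, 2 h at 37 C. GR nuclear translocation read as complemented b-gal luminescence after 1 h RT detection.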
# [4] = biological target: 3',5'-cyclic-AMP phosphodiesterase 4B (Homo sapiens) (UniProt Q07343); test: qHTS Assay for Inhibitors of PDE-IV (AID 607; active means well fitted activation curve with a large enough effect in the main read-out, with a control signal flat, not every such curve was filed as active)
# Outline: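 HEK293 ACTOne cells with CNG channel (1000/well), endogenous PDE4; membrane potential dye, compounds up to 22.9 uM final. Fluorescence Ex 535/Em 590; RO 20-1724 (100 uM final) as reference.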
# [5] = biological target: Guanine nucleotide-binding protein G(i) subunit alpha-1 (Homo sapiens) (UniProt P63096); test: qHTS Assay for Inhibitors of RGS12 GoLoco Motif Activity (Green Fluorophore) (AID 879);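 further: negative values mean loss of peptide binding seen as reduced polarization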
# Outline: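 Fluorescence polarization assay: 50 nM Gαi1 with 10 nM FITC-labeled RGS12 GoLoco peptide in 10 mM Tris pH 7.5, 150 mM NaCl, 0.1 mM GDP, 0.05% NP40, 10 min at room temperature with compound.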
# [6] = biological target: Pyruvate kinase (Leishmania mexicana) (UniProt Q27686); test: qHTS Validation Assay for Inhibitors of Leishmania Mexicana Pyruvate Kinase (AID 945)
# Outline: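 qHTS eight-point titrations against 0.2 nM LmPYK (E451W) in imidazole buffer pH 7.2 with 0.5 mM PEP, 0.1 mM ADP; 1 h, room temperature. Readout: PKLight luminescence, normalized to neutral DMSO wells.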
# [7] = biological target: Alpha-galactosidase (Coffea arabica) (UniProt Q42656); test: Counterscreen for Glucocerebrosidase Inhibitors: qHTS Assay for Coffee Bean alpha-Galactosidase at pH 4.5 (AID 957)
# Outline: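 Coffee bean alpha-galactosidase 2 nM, substrate 4-MU-alpha-Gal 80 uM, pH 4.5 citrate/Tween-20, 20 min RT. Cpd titration 0.7 nM–77 uM. Stop pH 10, fluorescence 365/440 nm; Hill-equation AC50.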
# [8] = biological target: Alpha-galactosidase A (Homo sapiens) (UniProt P06280); test: Counterscreen for Glucocerebrosidase Inhibitors: qHTS Assay for Human alpha-Galactosidase at pH 4.5 (AID 992)
# Outline: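 Human enzyme (2 nM) with 80 uM 4-methylumbelliferyl alpha-D-galactopyranoside in 50 mM citric acid, 0.005% Tween-20, pH 4.5, 20 min at room temperature. Compounds 0.7 nM–77 uM; fluorescence Ex 365/Em 440 after pH 10 stop; AC50 from Hill fits.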
# [9] = biological target: alpha-glucosidase (Oryza sativa, rice) (UniProt Q653V4); test: Counterscreen for Glucocerebrosidase Inhibitors: qHTS Assay for Rice alpha-Glucosidase at pH 5.0 (AID 997)
# Outline: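 Rice alpha-glucosidase (4 nM final) with 400 uM 4-methylumbelliferyl-alpha-D-glucopyranoside in citrate buffer pH 5.0, 20 min at room temperature, stopped at pH 10; fluorescence 365/440 nm, compounds 0.7 nM–77 uM, AC50 from Hill fits.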
# [10] = biological target: Alpha-galactosidase (Coffea arabica) (UniProt Q42656); test: Counterscreen for Glucocerebrosidase Inhibitors: qHTS Assay for Coffee Bean alpha-Galactosidase at pH 5.9 (AID 998)
# Outline: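 Green coffee bean enzyme (2 nM) with 4-methylumbelliferyl alpha-D-galactopyranoside (80 uM) in 50 mM citric acid, 0.005% Tween-20, pH 5.9, 20 min at room temperature; compounds 0.7 nM–77 uM. Stopped at pH 10, fluorescence Ex365/Em440; Hill-fit AC50.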
# [11] = Validation of Assay for Modulators of Lamin A Splicing (AID 1459; active means well fitted curve in the direction sought with a large enough effect in the signal ratio; the % refers to the signal ratio;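 further: cells exposed to compound for two days before reading; ratio rise marks activators and ratio drop marks inhibitors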)
# Outline: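 Dual-reporter HeLa S3 line (lamin A-EGFP minigene, DsRed2) treated with compounds 48 hrs, 0.5% DMSO final. Endpoint: EGFP/DsRed2 total intensity ratio from laser-scanning microplate cytometry.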
# [12] = qHTS Assay for Lipid Storage Modulators (AID 1519; calls by dose curve); conditions: Drosophila S3 cells, BODIPY lipid droplet/cell ratio, laser cytometry, cells loaded with oleic acid
# Outline: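 Cells seeded at 5,000 per well were treated with compounds over a concentration series and loaded with oleic acid (400 uM, as added). Lipid droplet fluorescence (488 nm excitation, 500-530 nm channel) was read by laser-scanning cytometry and normalized to 20 uM Triacsin C.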
# [13] = biological target: DNA repair nuclease/redox regulator APEX1 (Homo sapiens) (UniProt P27695); test: qHTS Validation Assay for Inhibitors of the Human Apurinic/apyrimidinic Endonuclease 1 (APE1) (AID 1705;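 further: TAMRA fluorescence gain over two minutes as APE1 cuts a quenched THF abasic duplex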)
# Outline: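 Substrate: 50 nM final fluorophore/quencher THF-abasic duplex. Enzyme preincubated with compounds 15 min, RT. Progress derived from fluorescence difference, third minus first kinetic read.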
# [14] = Counterscreen for APE1 Inhibitors: Fluorescent Dye Displacement Validation Assay (AID 1707)
# Outline: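 Thiazole Orange (250 nM) bound to 50 nM TAMRA-labelled dsDNA with tetrahydrofuran abasic site; displacement by DNA-binding compounds lowers fluorescence. Buffer 50 mM Tris-HCl pH 7.5, 50 mM NaCl, 2 mM MgCl2, 0.01% Tween-20; endpoint read at 480/540 nm.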
# [15] = biological target: Endonuclease 4 (Escherichia coli (strain K12)) (UniProt P0A6C1); test: Counterscreen for APE1 Inhibitors: qHTS Validation Assay for Inhibitors of Endonuclease IV (AID 1708)
# Outline: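 E. coli EndoIV at 2 nM final, preincubated 15 min at room temperature with compound, then 50 nM TAMRA/BHQ-2 THF abasic-site duplex added. Buffer: 50 mM Tris-HCl pH 7.5, 50 mM NaCl, 2 mM MgCl2, 1 mM DTT, 0.01% Tween-20. Kinetic fluorescence increase, third minus first read.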
# [16] = qHTS for differential inhibitors of proliferation of Plasmodium falciparum line 3D7 (AID 1876);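 further: parasite growth measured after three days of culture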
# [17] = qHTS for differential inhibitors of proliferation of Plasmodium falciparum line D10 (AID 1877);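 further: parasites grown with compound for 72 h before DNA staining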
# [18] = qHTS for differential inhibitors of proliferation of Plasmodium falciparum line Dd2 (AID 1882); conditions: Potency: Plasmodium falciparum Dd2 proliferation inhibition; further: nearly all actives have a fitted effect of over 65% in size
# Outline: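 Dd2-infected erythrocytes (0.3% parasitemia, 2.5% hematocrit final) incubated with compound 72 h at 37 C, 5% CO2; lysed with saponin/Triton buffer containing SYBR Green I, incubated overnight in the dark, then read by fluorescence (485/535 nm). Normalized to 0.29 uM artemisinin and DMSO.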
# [19] = qHTS for differential inhibitors of proliferation of Plasmodium falciparum line HB3 (AID 1886); conditions: Potency: Plasmodium falciparum HB3 proliferation inhibition;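 further: parasites grown with compound for 72 h before SYBR Green readout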
# [20] = biological target: ATP-dependent DNA helicase Q1 (Homo sapiens) (UniProt P46063); test: qHTS Validation Assay for Inhibitors of RecQ-Like Dna Helicase 1 (RECQ1) (AID 2353)
# Outline: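 50 nM RECQ1T1 preincubated 15 min with compound in Tris pH 8.0 buffer with MgCl2, DTT, Tween-20 and 2.5 ug/ml poly(dI-dC); started with 200 nM TAMRA/BHQ-2 forked duplex and 2 mM ATP. Unwinding read as fluorescence (525/598 nm), two reads 2 h apart.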
# [21] = biological target: RecQ-like DNA helicase BLM (Homo sapiens) (UniProt P54132); test: qHTS Validation Assay for Inhibitors of Bloom's syndrome helicase (BLM) (AID 2364)
# Outline: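 50 nM BLM preincubated 15 min at room temperature with compound in pH 8.0 Tris buffer containing 2.5 ug/ml poly(dI-dC); started with 200 nM TAMRA/BHQ-2 forked duplex and 2 mM ATP (final). Unwinding read as TAMRA fluorescence increase, two reads 2 h apart.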
# [22] = Validation screen for small molecules that induce DNA re-replication in MCF 10A normal breast cells (AID 463097); further: nearly all actives have a fitted effect of over 60% in size
# Outline: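 Following 48 hr compound incubation (37 C, 5% CO2), MCF 10A cells receive Hoechst for 40 min at 37 C. Nuclei are then scanned (excitation 405 nm, emission 500-530 nm) for total fluorescence intensity.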
# [23] = Quantitative high throughput screen for delayed death inhibitors of the malarial parasite plastid, 96 hour incubation (AID 488745);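 further: luciferase-expressing P. falciparum in erythrocytes at 2% hematocrit and 0.1% parasitemia; nearly all actives have a fitted effect of over 70% in size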
# Outline: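 Infected erythrocytes were added to compound in Albumax-supplemented RPMI 1640 at 0.1% parasitemia and 2% hematocrit (final), incubated 96 h at 37 C under 5% CO2, then luciferase reagent was added and luminescence measured.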
# [24] = Quantitative high throughput screen for delayed death inhibitors of the malarial parasite plastid, 48 hour incubation (AID 488752); further: nearly all actives have a fitted effect of over 65% in size
# Outline: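 Readout is firefly luciferase luminescence from a reporter integrated into the parasite genome, with lower signal taken as inhibited growth. Infected red cells (0.1% parasitemia, 2% hematocrit final) are cultured with compound for one 48 h cycle at 37 C.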
# [25] = biological target: M-phase phosphoprotein 8 (Homo sapiens) (UniProt Q99549); test: qHTS Validation Assay for Inhibitors for MPP8 Chromodomain Interactions with Methylated Histone Tails (AID 488949);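 further: 50 nM MPP8 with 50 nM peptide preformed then compounds added for 30 min; AlphaScreen signal from MPP8 chromodomain bound to biotinylated H3K9me3 peptide; top concentration of the series differs between compounds; nearly all actives have a fitted effect of over 55% in size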
# Outline: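 Chemiluminescent proximity assay: histidine-tag capture via nickel acceptor beads, biotin peptide via streptavidin donor beads. Protein and peptide each at 50 nM, pH 7.4, with 30 min incubations at room temperature for complex formation, compound exposure and bead binding.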
# [26] = biological target: Thyrotropin receptor (Homo sapiens) (UniProt P16473); test: qHTS Assay for Antagonists of the Thyroid Stimulating Hormone Receptor (AID 488980)
# Outline: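 Inhibition of TSH-stimulated cAMP accumulation was quantified by homogeneous time-resolved FRET in TSHR-transfected HEK293 cells. Agonist: TSH, 4 nM final (EC80).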
# [27] = biological target: Thyrotropin-releasing hormone receptor (Homo sapiens) (UniProt P34981); test: qHTS for Small Molecule Agonists and Allosteric Enhancers of Human TRH Receptor: Validation Screen for Agonists (AID 493127;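 active means calcium activation more than 3 SD above the typical response in the agonist read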;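 further: intracellular calcium rise by fluo-8 fluorescence before TRH EC20 addition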); conditions: TRH receptor agonist cell assay; at 2 µM; stronger effect = higher value
# Outline: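 Cells 2000/well, 10% FCS, 18 h 33.5C/5% CO2 → fluo-8 Ca dye, RT 30 min–1.5 h → FDSS baseline 10 × 1 s → compound added → 230 cycles (1 s/cycle) agonist mode. TRH controls.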
# [28] = biological target: Galactokinase (Homo sapiens) (UniProt P51570); test: qHTS Validation Assay for Inhibitors of Human Galactokinase (GALK) (AID 493189)
# Outline: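 Enzyme activity is inferred from ATP consumption: human GALK phosphorylates galactose (100 uM) using 35 uM ATP for 1 h at room temperature, and luciferase-based Kinase-Glo Plus reports unconsumed ATP.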
# [29] = Validation screen for small molecules that induce DNA re-replication in SW480 colon adenocarcinoma cells (AID 504364)
# Outline: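 250 cells/well; compound pinned in; 48 hr, 37 C, 5% CO2; Hoechst added, 40 min; nuclear fluorescence imaged, 405 ex / 500-530 em; re-replication scored as increase in high-intensity nuclei.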
# [30] = biological target: DNA dC->dU-editing enzyme APOBEC-3G (Homo sapiens) (UniProt Q9HC16); test: qHTS for inhibitors of Vif-A3G interactions: Validation (AID 588379)
# Outline: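 HeLa cells stably expressing Vif and A3G-eYFP, 700 cells/well, incubated overnight at 37 deg C, then exposed to compound overnight at 37 deg C. Inhibition of Vif-mediated degradation read as increased yellow fluorescence (Ex 488/Em 500-530) by laser-scanning cytometry.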
# [31] = system: Zika virus NS2B-NS3 protease; test: Primary screen GU AMC qHTS for Zika virus inhibitors (AID 1347154); further: nearly all actives have a fitted effect of over 70% in size
# Outline: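 Unlinked Zika NS2B hydrophilic domain–NS3 protease complex at 25 nM in 10 mM Tris-HCl pH 8.0, 0.01% Tween 20, with an AMC peptide substrate. Fluorescence change (340/450 nm) over 15 min at room temperature, normalized to controls, fitted to 4-parameter Hill.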
# [32] = Confirmatory qHTS for small molecule stabilizers of the endoplasmic reticulum resident proteome: Secreted ER Calcium Modulated Protein (SERCaMP) assay (AID 1508628); further: nearly all actives have a fitted effect of over 40% in size
# Outline: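 SH-SY5Y cells stably expressing GLuc-SERCaMP, treated 16 h with compound (primary 1.53, 7.67, 38.3 uM; confirmation 11 concentrations, up to 76.6 uM), then 100 nM thapsigargin for 4 h. Secreted Gaussia luciferase in medium read by coelenterazine luminescence.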
# Sequence of Glucocorticoid receptor (Homo sapiens) (P04150 whole entry, looked up, the tested form may be a part): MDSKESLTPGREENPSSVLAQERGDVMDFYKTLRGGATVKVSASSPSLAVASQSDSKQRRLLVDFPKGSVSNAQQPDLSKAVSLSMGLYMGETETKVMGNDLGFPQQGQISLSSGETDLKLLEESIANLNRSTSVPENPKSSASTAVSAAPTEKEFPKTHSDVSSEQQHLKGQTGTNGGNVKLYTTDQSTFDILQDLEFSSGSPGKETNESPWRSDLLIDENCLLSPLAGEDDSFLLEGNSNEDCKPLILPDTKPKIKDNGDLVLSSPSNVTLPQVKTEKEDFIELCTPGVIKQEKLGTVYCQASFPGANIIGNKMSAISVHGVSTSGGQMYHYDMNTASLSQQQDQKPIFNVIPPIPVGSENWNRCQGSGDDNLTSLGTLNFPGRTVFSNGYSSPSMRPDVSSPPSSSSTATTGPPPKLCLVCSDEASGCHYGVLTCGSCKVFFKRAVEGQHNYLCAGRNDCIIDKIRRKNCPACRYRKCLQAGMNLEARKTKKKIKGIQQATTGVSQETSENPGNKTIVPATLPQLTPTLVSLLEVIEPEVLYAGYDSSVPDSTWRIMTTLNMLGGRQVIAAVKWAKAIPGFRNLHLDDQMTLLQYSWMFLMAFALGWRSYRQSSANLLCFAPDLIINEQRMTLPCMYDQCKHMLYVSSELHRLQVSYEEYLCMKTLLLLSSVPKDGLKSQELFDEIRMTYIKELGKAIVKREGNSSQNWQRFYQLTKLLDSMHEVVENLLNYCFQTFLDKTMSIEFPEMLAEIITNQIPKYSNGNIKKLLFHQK
# Sequence of 3',5'-cyclic-AMP phosphodiesterase 4B (Homo sapiens) (Q07343 whole entry, looked up): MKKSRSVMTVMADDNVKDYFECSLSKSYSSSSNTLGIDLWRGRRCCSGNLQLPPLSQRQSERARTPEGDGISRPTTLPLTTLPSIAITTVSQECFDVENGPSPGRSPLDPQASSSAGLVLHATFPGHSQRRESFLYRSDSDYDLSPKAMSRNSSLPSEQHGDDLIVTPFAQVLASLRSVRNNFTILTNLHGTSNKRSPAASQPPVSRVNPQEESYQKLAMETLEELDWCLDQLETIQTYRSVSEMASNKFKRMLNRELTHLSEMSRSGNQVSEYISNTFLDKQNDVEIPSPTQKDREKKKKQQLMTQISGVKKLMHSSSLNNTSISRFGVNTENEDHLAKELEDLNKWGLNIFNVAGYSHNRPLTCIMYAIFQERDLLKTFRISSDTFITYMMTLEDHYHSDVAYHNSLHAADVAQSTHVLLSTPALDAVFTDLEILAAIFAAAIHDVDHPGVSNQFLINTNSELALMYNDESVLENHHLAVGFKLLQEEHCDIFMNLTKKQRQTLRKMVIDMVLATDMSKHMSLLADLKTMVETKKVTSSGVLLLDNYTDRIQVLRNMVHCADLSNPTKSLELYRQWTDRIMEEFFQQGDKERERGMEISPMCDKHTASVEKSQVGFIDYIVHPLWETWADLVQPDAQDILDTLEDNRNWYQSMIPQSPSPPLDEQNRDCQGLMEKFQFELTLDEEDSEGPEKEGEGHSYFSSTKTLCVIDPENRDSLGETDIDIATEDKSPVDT
# Sequence of Alpha-galactosidase (Coffea arabica) (Q42656 whole entry, looked up): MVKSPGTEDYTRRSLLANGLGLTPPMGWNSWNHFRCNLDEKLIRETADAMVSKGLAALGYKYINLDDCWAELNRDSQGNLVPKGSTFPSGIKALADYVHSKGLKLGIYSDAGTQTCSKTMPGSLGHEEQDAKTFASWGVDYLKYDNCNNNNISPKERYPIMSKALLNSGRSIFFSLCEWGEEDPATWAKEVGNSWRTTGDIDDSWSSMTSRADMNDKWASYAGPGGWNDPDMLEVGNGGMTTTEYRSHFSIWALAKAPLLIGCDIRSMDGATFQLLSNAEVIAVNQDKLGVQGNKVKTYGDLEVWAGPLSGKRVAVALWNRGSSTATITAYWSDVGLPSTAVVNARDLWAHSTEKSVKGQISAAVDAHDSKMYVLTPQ
# Sequence of ATP-dependent DNA helicase Q1 (Homo sapiens) (P46063 whole entry, looked up): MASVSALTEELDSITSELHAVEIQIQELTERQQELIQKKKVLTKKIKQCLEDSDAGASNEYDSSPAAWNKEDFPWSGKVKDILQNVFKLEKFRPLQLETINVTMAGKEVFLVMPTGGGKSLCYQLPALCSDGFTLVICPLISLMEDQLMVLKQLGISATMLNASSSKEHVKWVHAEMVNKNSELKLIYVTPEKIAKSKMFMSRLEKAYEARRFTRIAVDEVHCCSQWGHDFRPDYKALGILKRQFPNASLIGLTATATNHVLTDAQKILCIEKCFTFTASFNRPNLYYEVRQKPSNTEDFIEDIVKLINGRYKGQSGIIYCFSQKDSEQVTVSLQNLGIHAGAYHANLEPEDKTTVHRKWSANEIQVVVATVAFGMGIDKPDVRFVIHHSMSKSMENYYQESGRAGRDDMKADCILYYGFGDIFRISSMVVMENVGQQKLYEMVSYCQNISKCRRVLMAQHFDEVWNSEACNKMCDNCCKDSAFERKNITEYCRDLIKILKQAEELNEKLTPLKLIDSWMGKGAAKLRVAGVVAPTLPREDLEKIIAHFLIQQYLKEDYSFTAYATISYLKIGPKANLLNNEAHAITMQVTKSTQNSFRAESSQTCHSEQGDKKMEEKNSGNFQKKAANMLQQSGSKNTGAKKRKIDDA
# Sequence of RecQ-like DNA helicase BLM (Homo sapiens) (P54132 whole entry, looked up): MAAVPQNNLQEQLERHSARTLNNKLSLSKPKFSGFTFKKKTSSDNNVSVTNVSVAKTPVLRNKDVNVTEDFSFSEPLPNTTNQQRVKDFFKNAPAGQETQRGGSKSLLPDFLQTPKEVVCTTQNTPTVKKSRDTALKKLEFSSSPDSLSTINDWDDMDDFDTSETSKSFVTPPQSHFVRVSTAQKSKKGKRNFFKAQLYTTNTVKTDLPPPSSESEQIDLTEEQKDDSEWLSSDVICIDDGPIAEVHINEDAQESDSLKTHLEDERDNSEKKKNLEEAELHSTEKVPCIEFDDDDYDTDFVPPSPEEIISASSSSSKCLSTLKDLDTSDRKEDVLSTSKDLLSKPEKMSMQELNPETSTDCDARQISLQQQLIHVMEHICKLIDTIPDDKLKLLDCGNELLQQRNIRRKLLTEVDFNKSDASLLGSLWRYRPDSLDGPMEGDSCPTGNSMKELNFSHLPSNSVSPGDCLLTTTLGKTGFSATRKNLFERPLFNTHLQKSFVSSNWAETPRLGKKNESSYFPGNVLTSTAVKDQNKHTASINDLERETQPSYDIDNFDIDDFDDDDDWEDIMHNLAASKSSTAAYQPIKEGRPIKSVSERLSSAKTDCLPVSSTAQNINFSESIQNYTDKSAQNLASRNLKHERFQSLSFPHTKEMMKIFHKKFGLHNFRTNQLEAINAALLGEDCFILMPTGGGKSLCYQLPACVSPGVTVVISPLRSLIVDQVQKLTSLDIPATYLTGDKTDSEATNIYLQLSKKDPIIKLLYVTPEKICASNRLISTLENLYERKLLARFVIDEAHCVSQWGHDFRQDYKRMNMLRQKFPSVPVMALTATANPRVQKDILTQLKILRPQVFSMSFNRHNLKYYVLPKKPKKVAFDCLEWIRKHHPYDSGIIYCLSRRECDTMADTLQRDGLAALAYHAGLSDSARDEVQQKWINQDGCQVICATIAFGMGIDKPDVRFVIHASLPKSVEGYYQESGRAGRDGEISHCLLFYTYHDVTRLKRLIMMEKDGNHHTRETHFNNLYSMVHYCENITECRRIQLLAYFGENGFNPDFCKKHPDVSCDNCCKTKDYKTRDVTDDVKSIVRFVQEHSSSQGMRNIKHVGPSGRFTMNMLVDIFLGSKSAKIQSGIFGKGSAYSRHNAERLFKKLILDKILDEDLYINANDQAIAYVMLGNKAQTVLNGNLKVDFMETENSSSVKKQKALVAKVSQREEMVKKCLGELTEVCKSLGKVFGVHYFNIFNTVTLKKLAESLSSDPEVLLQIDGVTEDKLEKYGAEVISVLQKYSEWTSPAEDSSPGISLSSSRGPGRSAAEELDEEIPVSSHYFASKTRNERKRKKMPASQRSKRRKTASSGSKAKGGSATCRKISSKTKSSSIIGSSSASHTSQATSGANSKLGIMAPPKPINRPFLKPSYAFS
# Sequence of Thyrotropin-releasing hormone receptor (Homo sapiens) (P34981 whole entry, looked up): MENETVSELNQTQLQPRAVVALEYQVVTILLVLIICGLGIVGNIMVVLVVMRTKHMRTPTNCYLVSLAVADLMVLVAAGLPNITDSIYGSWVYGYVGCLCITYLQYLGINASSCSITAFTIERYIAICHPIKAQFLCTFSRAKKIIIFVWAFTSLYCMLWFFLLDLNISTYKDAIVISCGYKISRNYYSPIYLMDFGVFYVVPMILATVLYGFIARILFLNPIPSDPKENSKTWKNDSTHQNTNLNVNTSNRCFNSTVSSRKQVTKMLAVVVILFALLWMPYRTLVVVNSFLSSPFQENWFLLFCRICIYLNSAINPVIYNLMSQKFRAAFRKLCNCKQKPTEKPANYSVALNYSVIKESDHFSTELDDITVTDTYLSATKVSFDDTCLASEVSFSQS
# Sequence of DNA repair nuclease/redox regulator APEX1 (Homo sapiens) (P27695 whole entry, looked up): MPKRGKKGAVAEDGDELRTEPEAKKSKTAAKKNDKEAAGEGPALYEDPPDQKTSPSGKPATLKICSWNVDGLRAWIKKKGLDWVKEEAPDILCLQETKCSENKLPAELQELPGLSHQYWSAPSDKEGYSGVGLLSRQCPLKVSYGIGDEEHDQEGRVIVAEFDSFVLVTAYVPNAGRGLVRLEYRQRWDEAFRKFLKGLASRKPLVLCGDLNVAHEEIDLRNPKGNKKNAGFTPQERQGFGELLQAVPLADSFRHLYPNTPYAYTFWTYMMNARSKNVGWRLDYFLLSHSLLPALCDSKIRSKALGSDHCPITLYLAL
# Sequence of Guanine nucleotide-binding protein G(i) subunit alpha-1 (Homo sapiens) (P63096 whole entry, looked up): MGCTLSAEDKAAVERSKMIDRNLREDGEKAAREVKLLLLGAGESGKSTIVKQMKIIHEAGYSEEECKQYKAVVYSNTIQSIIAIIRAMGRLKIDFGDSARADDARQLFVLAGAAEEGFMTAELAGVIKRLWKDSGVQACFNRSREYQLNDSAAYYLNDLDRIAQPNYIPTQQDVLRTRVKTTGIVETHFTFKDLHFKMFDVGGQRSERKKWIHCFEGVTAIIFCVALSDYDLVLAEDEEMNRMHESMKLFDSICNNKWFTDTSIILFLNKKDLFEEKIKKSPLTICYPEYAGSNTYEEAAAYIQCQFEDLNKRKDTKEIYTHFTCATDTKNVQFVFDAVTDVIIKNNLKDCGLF
structure (smiles),measurement,setting,value
CN1CCN(c2ccc3ccccc3n2)CC1,"activity change, negative = inhibition",[1],-20.6% (inactive)
same,Potency,[2],> 46 µM (inactive)
same,Potency,[3],> 46 µM (inactive)
same,Potency,[4],inactive
same,outcome,[5],inactive
same,outcome,[6],inactive
same,outcome,[7],inactive
same,outcome,[8],inactive
same,outcome,[9],inactive
same,outcome,[10],inactive
same,outcome,[11],inactive
same,"activity change, negative = inhibition",[12]; at 57.5 µM (top of the series),-1.18% (inactive) and 2.43% (inactive)
same,max response,[12]; measured here: cell count channel max response,12.9% and -15.1%
same,max response,[12]; measured here: lipid channel max response,12.4% and -14.2%
same,Potency,[13],inactive
same,Potency,[14],inactive
same,outcome,[15],inactive
same,Potency,[16],inactive
same,Potency,[17],inactive
same,Potency,[18],inactive
same,Potency,[19],inactive
same,Potency,[20],inactive
same,Potency,[21],inactive
same,Potency,[22],inactive
same,Potency,[23],inactive
same,Potency,[24],inactive
same,Potency,[25],inactive
same,outcome,[26],inactive
same,activation,[27],1.56% (inactive)
same,outcome,[28],inactive
same,Potency,[29],inactive
same,Potency,[30],inactive
same,Potency,[31],inactive
same,Potency,[32],inactive

# Reference: PubChem BioAssay (NCATS)
